{"source": "PubChem BioAssay (Tox21)", "note": "Records with an inconclusive call do not appear. A call without a number means that no potency is given here. Some compounds were tested as several samples or in several runs, with calls that do not always agree. Active and inactive are the calls of the source. The call rests on the fitted dose curve. Potency means the concentration at half of the fitted maximal effect.", "data": [{"target": "5-hydroxytryptamine receptor 2A (Homo sapiens) (UniProt P28223)", "sequence (P28223 whole entry, looked up)": "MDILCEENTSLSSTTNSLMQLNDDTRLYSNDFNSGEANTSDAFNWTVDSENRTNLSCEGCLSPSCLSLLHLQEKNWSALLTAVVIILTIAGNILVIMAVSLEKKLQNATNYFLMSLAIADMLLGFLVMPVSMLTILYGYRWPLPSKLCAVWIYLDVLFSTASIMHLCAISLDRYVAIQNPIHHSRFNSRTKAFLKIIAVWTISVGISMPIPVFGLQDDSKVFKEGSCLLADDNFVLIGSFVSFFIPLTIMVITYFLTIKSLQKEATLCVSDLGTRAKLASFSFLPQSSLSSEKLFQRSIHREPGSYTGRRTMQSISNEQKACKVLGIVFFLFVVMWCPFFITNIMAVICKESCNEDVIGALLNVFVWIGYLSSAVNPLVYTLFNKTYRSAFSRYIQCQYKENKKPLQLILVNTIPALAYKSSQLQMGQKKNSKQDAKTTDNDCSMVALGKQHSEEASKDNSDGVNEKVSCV", "assay": "5-hydroxytryptamine receptor 2A (HTR2A) small molecule antagonists, cell-based qHTS assay (AID 1963586); further: nearly all actives have a fitted effect of over 45% in size", "conditions": "HTR2A-CHO cells, DOI-induced calcium flux, fluorescence; series mostly up to 61.5 µM", "from_the_text": "National Center for Advancing Translational Sciences [NCATS]\nDivision of Preclinical Innovation [DPI]\nU.S. Environmental Protection Agency [EPA]\nNational Institutes of Environmental Health Sciences [NIEHS]\nNational Toxicology Program [NTP]\nU.S. Food and Drug Administration [FDA]\nThe HTR2A receptor is a subtype of the 5-HT2 receptor that belongs to the serotonin receptor family and is a G protein-coupled receptor (GPCR). The HTR2A-CHO cell line stably expressing human 5-hydroxytryptamine receptor 2A (HTR2A) can be used for screening antagonists of interactions between 5-HT2 and its ligands. The HTR2A-CHO calcium flux assay is a homogeneous fluorescence-based assay for detecting the intracellular calcium level using FDSS kinetic plate reader system.\nTox21 Assay Protocol Summary:\nHTR2A-CHO cells were dispensed at 2000 cells/3uL/well in 1536-well black-clear bottom plates using a Multidrop Dispenser. After the assay plates were incubated at a 37 C/5% CO2 incubator for 18 h, 3 uL of Dye Loading Buffer was transferred to the assay plate by a Flying Reagent Dispenser. The assay plates were incubated at 37 C for 1h. For antagonist mode, 23 nL of compounds dissolved in DMSO, positive controls or DMSO only was transferred to the assay plate by a pin tool. After 5 min incubation at room temperature, 1.5 uL of 4-Iodo-2,5-dimethoxy-alpha-methylbenzeneethanamine hydrochloride (DOI) at 4nM was added to each well. The fluorescence intensity in the plates was measured using FDSS 7000EX kinetic plate reader for 3 min at 1 sec intervals.", "values": [{"smiles": "CCCOCCOCCO", "Potency": "inactive"}, {"smiles": "CCCCCCc1ccc(-c2ccc(C#N)cc2)cc1", "Potency": "inactive"}, {"smiles": "O=C1CCCCCCCCCCCCCCCO1", "Potency": "inactive"}, {"smiles": "CCCCCOC(C)=O", "Potency": "inactive"}, {"smiles": "O=C1OC2(c3ccccc31)c1cc(Br)c(O)c(Br)c1Oc1c2cc(Br)c(O)c1Br", "Potency": "inactive"}, {"smiles": "CCCCCCCCCOS(=O)(=O)O", "Potency": "inactive"}, {"smiles": "CC(C)(c1cc(Br)c(OCC(Br)CBr)c(Br)c1)c1cc(Br)c(OCC(Br)CBr)c(Br)c1", "note": "(stereo not given)", "Potency": "inactive"}, {"smiles": "c1ccc(CSCc2ccccc2)cc1", "Potency": "inactive"}, {"smiles": "COc1ccc(N)c(C)c1", "Potency": "inactive"}, {"smiles": "CC1COc2ccccc2N1", "note": "(stereo not given)", "Potency": "inactive"}, {"smiles": "CC(=O)OC[C@H]1O[C@@H](OC(C)=O)[C@H](OC(C)=O)[C@@H]1OC(C)=O", "Potency": "inactive"}, {"smiles": "CC(C)(C)CC(C)(C)c1ccc(O)c(-n2nc3ccccc3n2)c1", "Potency": "inactive"}, {"smiles": "C=CCCCCCCCCCCCC", "Potency": "inactive"}, {"smiles": "CC(C)(c1ccccc1)c1ccc(Nc2ccc(C(C)(C)c3ccccc3)cc2)cc1", "Potency": "inactive"}, {"smiles": "CCC(C)C(=O)OCCc1ccccc1", "note": "(stereo not given)", "Potency": "inactive"}, {"smiles": "Cc1cccc(N)n1", "Potency": "inactive"}, {"smiles": "CC(CO)Oc1ccccc1", "note": "(stereo not given)", "Potency": "inactive"}, {"smiles": "COC(=O)c1sccc1S(N)(=O)=O", "Potency": "inactive"}, {"smiles": "Nc1ccccc1N", "Potency": "inactive"}, {"smiles": "O=C[C@H](O)[C@@H](O)[C@H](O)[C@H](O)CO", "Potency": "inactive"}, {"smiles": "CC(C)(C)C1CCCCC1O", "note": "(stereo not given)", "Potency": "inactive"}, {"smiles": "CCN[C@H]1CN(CCCOC)S(=O)(=O)c2sc(S(N)(=O)=O)cc21", "Potency": "inactive"}, {"smiles": "C=CCOCC(O)CO", "note": "(stereo not given)", "Potency": "inactive"}, {"smiles": "CC1=CC(=O)c2ccccc2C1=O", "Potency": "inactive"}, {"smiles": "CC(C)CC(=O)O", "Potency": "inactive"}, {"smiles": "O=C(C(=O)c1ccccc1)c1ccccc1", "Potency": "inactive"}, {"smiles": "COCC(O)CO", "note": "(stereo not given)", "Potency": "inactive"}, {"smiles": "Cc1cc(C)c(N)c(Cl)c1", "Potency": "inactive"}, {"smiles": "c1c[nH]cn1", "Potency": "inactive"}, {"smiles": "CS(C)(=O)=O", "Potency": "inactive"}, {"smiles": "O=C(O)c1ccc(O)cc1O", "Potency": "inactive"}, {"smiles": "[O-][n+]1ccc(Cl)cc1", "Potency": "inactive"}, {"smiles": "CCCCCCCOC(=O)c1ccccc1C(=O)OCCCCCCC", "Potency": "inactive"}, {"smiles": "C=C(C)C(=O)OCCOP(=O)(O)O", "Potency": "inactive"}, {"smiles": "COC(=O)c1ccccc1C(=O)O", "Potency": "inactive"}, {"smiles": "CC(C)(C)OC=O", "Potency": "inactive"}, {"smiles": "CN1CCc2cccc3c2[C@H]1Cc1ccc(O)c(O)c1-3", "Potency": "1.51 µM (active) and inactive"}, {"smiles": "CC(C)OC(=O)C(O)(CC(=O)O)CC(=O)O", "Potency": "inactive"}, {"smiles": "Cc1ncc(CSSCc2cnc(C)c(O)c2CO)c(CO)c1O", "Potency": "inactive"}, {"smiles": "CSCCC=O", "Potency": "inactive"}]}]}
